TDP1 cell CPT: DT40-hTDP1 cell growth loss with CPT | chicken DT40 Tdp1-/-;hTDP1 cells + 20 nM CPT, ATP luminescence, 48 h | Potency, µM (highest dose often 46.2 µM), for inactives: at the highest dose activity change, negative = growth inhibition, most hits filed as inhibitors | 420,000 tested, 12% active; further: on the % scale 0 is the no-effect control and ±100 the full control effect; nearly all actives have a fitted effect of over 55% in size
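Chicken DT40 Tdp1-/- cells stably complemented with human TDP1 were seeded at 400 cells/well in medium containing 20 nM camptothecin, exposed to pin-transferred compounds, and grown at 37 °C for at least 48 hr. Viability was read as ATP luminescence.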
ClpP mod: qHTS Assay for Activators of ClpP; Potency, µM (series often up to 57.5 µM), for the others: top-dose activity change, negative = active; AID 651965, 2013; purified B. subtilis ClpP, FRET peptide cleavage, 20 min; 340,000 tested, 1.9% active; ATP-dependent Clp protease proteolytic subunit (Bacillus subtilis (strain 168)), P80244; active means well fitted falling curve with a large enough effect; inconclusive means small, poorly fitted or top-dose-only effect; inactive means no such curve, though single readings can be large or run the other way; further: the source files actives as falling curves though it sought activators and does not explain the sign; nearly all actives have a fitted effect of over 65% in size
Target sequence (P80244 whole entry, looked up): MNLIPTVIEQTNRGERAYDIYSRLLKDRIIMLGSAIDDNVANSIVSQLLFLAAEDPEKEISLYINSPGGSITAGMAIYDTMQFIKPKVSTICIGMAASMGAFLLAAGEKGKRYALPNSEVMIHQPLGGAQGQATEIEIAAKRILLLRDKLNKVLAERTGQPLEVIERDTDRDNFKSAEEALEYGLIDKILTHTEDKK
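FRET quenching reversal measured ClpP activation: 10 microg/mL B. subtilis ClpP at pH 8 with the FRET-FV decapeptide, read at 430 nm after 320 nm excitation. The 20-min minus 0-min signal was scaled between DMSO/no-enzyme wells and ADEP (5.8 microM final).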
TDP1 inh: TDP1 (human) enzyme inhibition; recombinant TDP1, AlphaScreen DNA substrate cleavage; 350,000 tested, 0.28% active; Potency, µM (doses to about 130 µM), without a hit: at the top dose activity change, negative = inhibition, usual class: inhibitors; further: on the % scale 0 is the no-effect control and ±100 the full control effect; nearly all actives have a fitted effect of over 40% in size
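Recombinant human Tdp1 (E. coli-expressed, 1 nM final) preincubated with compounds 15 min at room temperature, then 5'-biotin/3'-phosphotyrosine-FITC DNA substrate (15 nM final) added for 5 min. AlphaScreen beads (10 ug/ml final) added 10 min; cleavage lowers signal.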
DT40 TDP1 no CPT: qHTS for Inhibitors of human tyrosyl-DNA phosphodiesterase 1 (TDP1): qHTS in cells in absence of CPT. AID 686978, 2013. DT40 Tdp1-/- hTDP1 cells, no CPT, ATP luminescence, 48 h. 420,000 tested, 15% active. Potency, µM (series often up to 46.2 µM), inactives show at the highest dose activity change, negative = growth inhibition, most hits filed as inhibitors; further: on the % scale 0 is the no-effect control and ±100 the full control effect; nearly all actives have a fitted effect of over 55% in size
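Stably hTDP1-transfected Tdp1-null chicken DT40 cells were treated with library compounds minus camptothecin and grown for at least 48 hr at 37 °C, after which cellular ATP was quantified by luminescence.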
Active calls of the source: *; [ ] = another dose, or the depositor's remark. Hits are enriched below; roughly 17% of the tested compounds scored in any of these assays. Unless noted, the call rests on the fitted dose curve; in most records, active means well fitted curve in the direction sought with a large enough effect; inconclusive means small, poorly fitted or top-dose-only effect, or another doubt; inactive means no such curve, though single readings can be large; an effect the other way counts as inactive or inconclusive. Potency means the concentration at half of the fitted maximal effect.

Screening O=C(c1cccc(F)c1)N1CCC2(CC1)CN(c1ccccc1)C2 returned TDP1 cell CPT 7.31µM* and DT40 TDP1 no CPT 16.4µM*.
`O=C(NCc1cc(Cl)cc(Cl)c1)c1ccc2sc([C@H]3C[C@H](O)[C@@H](CO)O3)nc2c1` gave TDP1 cell CPT 20.6µM*, ClpP mod -2.8% and DT40 TDP1 no CPT inconclusive.
`CC(C)CCn1c(O)c(N=NC(=O)c2ccco2)c2ccccc21` gave TDP1 cell CPT -18.9%, ClpP mod -1.0%, TDP1 inh 2.6% and DT40 TDP1 no CPT inconclusive.
Screening O=C1CCc2nc3ccccc3c(=O)n2N1 returned TDP1 cell CPT 2.4%, ClpP mod -4.7%, TDP1 inh -7.7% and DT40 TDP1 no CPT -6.3%.
For COc1ccc(/C=C/N(CCc2ccc(OC)c(OC)c2)C(=O)c2ccccn2)cc1 the results were TDP1 inh 6.9%[21 µM].
Screening Cc1cc(C)nc(NCc2ccc(Cl)cc2)n1 returned TDP1 cell CPT -1.0%, ClpP mod -1.6% and DT40 TDP1 no CPT -18.7%.
Cc1cc(C)nc(N/N=C/c2cccc(Cl)c2)n1 was read as TDP1 cell CPT -19.8%, ClpP mod -3.4%, TDP1 inh 4.6% and DT40 TDP1 no CPT -21.5%.
Screening O=C(Cn1cnc([N+](=O)[O-])c1)Nc1ccc(Cl)cc1Cl returned TDP1 cell CPT 2.6%, ClpP mod -2.9% and DT40 TDP1 no CPT 0.2%.
Screening O=C1CC(c2ccccc2)=C(c2ccccc2)C1c1ccccc1 (centres undefined) returned TDP1 cell CPT 29.1µM*, ClpP mod -5.4% and DT40 TDP1 no CPT inconclusive.
`Nc1nc(Cl)cc(N2CCCC2)n1` gave TDP1 cell CPT 1.0%, TDP1 inh 0.0% and DT40 TDP1 no CPT 1.3%.
`CC1(C(=O)Nc2ccccc2F)CCN1C(=O)Cc1ccc(-c2ccccc2)cc1` (centres undefined) gave TDP1 cell CPT inconclusive, ClpP mod -1.9% and DT40 TDP1 no CPT 14.6µM*.
Cc1ccc(NC(=O)Cn2cnc(C(=O)Nc3ccc(C)c(C)c3)n2)cc1C was read as TDP1 cell CPT 12.9%, ClpP mod inconclusive, TDP1 inh -4.0%[56.1 µM] and DT40 TDP1 no CPT -4.5%.
Screening COc1cc2ccccc2cc1C(=O)N1CCN(c2nc3ccc(F)cc3s2)CC1 returned TDP1 cell CPT 16.4µM*, ClpP mod -26.4%, TDP1 inh 7.8% and DT40 TDP1 no CPT 14.6µM*.
Cc1ccc(-n2c(SCC(N)=O)nc3c(oc4ccccc43)c2=O)cc1 was read as TDP1 cell CPT inconclusive, ClpP mod -2.8%, TDP1 inh 5.9% and DT40 TDP1 no CPT 18.4µM*.
`Cc1cccc2sc(NNC(=O)C3=COCCO3)nc12` gave TDP1 cell CPT 13µM*, TDP1 inh -5.5% and DT40 TDP1 no CPT inconclusive.
Screening COc1ccc(NN=Nc2nc3c([nH]2)c(=O)n(C)c(=O)n3C)cc1 returned TDP1 cell CPT 20.6µM*, TDP1 inh 8.2% and DT40 TDP1 no CPT inconclusive.
For CCOC(=O)C1CCN(C(=O)c2ccc3c(c2)sc2nc(-c4ccccc4)cn23)CC1 the results were TDP1 cell CPT 6.51µM*, ClpP mod inconclusive, TDP1 inh 0.0% and DT40 TDP1 no CPT 23.1µM*.
For COc1ccc(CNC(=O)CSc2ncc3c(n2)-c2ccc(Cl)cc2N(Cc2ccccc2)S3(=O)=O)cc1 the results were TDP1 cell CPT inconclusive, ClpP mod 4.0%, TDP1 inh 5.3% and DT40 TDP1 no CPT inconclusive.
Screening CN(CCc1ccccc1)c1cc2c(c3c1ccn3C)C1CCC2O1 (centres undefined) returned TDP1 cell CPT inconclusive, ClpP mod -25.2% and DT40 TDP1 no CPT inconclusive.
`COc1cccc(NC(=O)NC2CCN(Cc3nnnn3Cc3ccc4c(c3)OCO4)CC2)c1` gave TDP1 cell CPT inconclusive, ClpP mod -1.7% and DT40 TDP1 no CPT -12.0%.
For COc1ccc(CCNC(=O)/C(C#N)=C2\N=C(NC(=O)c3ccco3)c3ccccc32)cc1 the results were TDP1 cell CPT inconclusive, TDP1 inh 0.0% and DT40 TDP1 no CPT 16.4µM*.
For COc1cc(OC)c(OC)cc1CN(C)CC1CCCN(CCc2ccccc2F)C1 (centres undefined) the results were TDP1 cell CPT 14.6µM*, ClpP mod -4.0%, TDP1 inh 1.5% and DT40 TDP1 no CPT inconclusive.
Screening Cc1c(NC(=O)c2ccc(S(=O)(=O)N(C)c3ccccc3)cc2)c(=O)n(-c2ccccc2)n1C returned TDP1 cell CPT -13.2%, TDP1 inh -2.5% and DT40 TDP1 no CPT -9.5%.
For Cn1c(/C=C/c2ccccc2)nc2ccccc2c1=O the results were TDP1 cell CPT -76.2%, ClpP mod 1.7% and DT40 TDP1 no CPT inconclusive.
For Cn1c(C(=O)NC2CCCCC2)cc2c(=O)n(C)c3ccccc3c21 the results were TDP1 cell CPT inconclusive, ClpP mod -18.2%, TDP1 inh 0.0% and DT40 TDP1 no CPT 16.4µM*.
Cc1c(C(=O)NNC(=O)c2ccccc2O)oc2ccccc12 was read as TDP1 cell CPT inconclusive, ClpP mod -5.7% and DT40 TDP1 no CPT inconclusive.
Screening COc1ccc(CNC(=O)Cn2ccc3cc(S(=O)(=O)N4CCCCC4)ccc32)c(OC)c1 returned TDP1 cell CPT 23.1µM*, ClpP mod -27.9%, TDP1 inh 2.8% and DT40 TDP1 no CPT -81.0%.
For COc1ccc(S(=O)(=O)NCC2CCCN(Cc3cn(C)nc3C)C2)cc1 (centres undefined) the results were TDP1 cell CPT 0.9%, ClpP mod -0.8%, TDP1 inh 0.0% and DT40 TDP1 no CPT 4.5%.
COc1ccc2c(c1)c1c(c(=O)n(-c3ccccc3C)c(=O)n1CC(=O)NCc1ccc(C)cc1)n2C was read as TDP1 cell CPT 20.6µM*, ClpP mod 3.8%, TDP1 inh 5.6% and DT40 TDP1 no CPT 13µM*.
Screening O=[N+]([O-])c1ccc(NCCCc2ccccc2)cc1 returned TDP1 cell CPT inconclusive, ClpP mod -1.6% and DT40 TDP1 no CPT 18.4µM*.
Screening CS(=O)(=O)Nc1ccccc1C(=O)Nc1cc(Cl)cc(Cl)c1 returned TDP1 cell CPT 18.4µM*, ClpP mod 14.1µM*, TDP1 inh -1.9% and DT40 TDP1 no CPT 18.4µM*.
Screening COc1ccc2nc(Cl)c(/C=N/Nc3ccccn3)cc2c1 returned TDP1 cell CPT inconclusive, TDP1 inh 9.2% and DT40 TDP1 no CPT inconclusive.
